Measurements taken from ChEMBL document CHEMBL3988442, “University of Dundee, Small-Polar-MMV Screening Library” (2021).
The campaign covered roughly 48,000 compounds. About 13,000 (27%) showed an effect of 50% or more. This is one part of the list.

Tested on: Wolbachia pipientis
Test: Anti-Wolbachia Cell-Based Screen
Type: functional
Parameters: scale not given: in the data most compounds retested in dose-response had high values
Conditions: 5 µM

SMILES | Percent Effect
COc1ccc(-c2cnc3n2CCNC32CCN(S(C)(=O)=O)CC2)cc1 | -5.963%
Cc1ccc(CN2CC[C@H](c3nc4cccc(C(N)=O)c4[nH]3)C2)cc1 | -7.444%
Cc1nccn1C1(C(=O)O)CCN(Cc2ccc3occc3c2)CC1 | -3.386%
Cc1cc(NC(=O)CN2CCCC2c2noc(C3CC3)n2)on1 (centres undefined) | 2.122%
CCOCC(=O)N1CCC(CSCc2ccco2)CC1 | 4.494%
c1cc(CNCC2CNc3ccnn3C2)cc(N2CCOCC2)n1 (centres undefined) | 104.3%
COc1c(C(=O)NCC(C)Sc2ccccc2)c(C)nn1C (centres undefined) | -11.73%
CN(Cc1cncnc1)[C@@H]1CN(C(=O)C2CC2)[C@@H]2CCCO[C@H]12.O=C(O)C(F)(F)F | 103.9%
O=C(NC[C@H]1OC[C@@H](N(CC2CC2)CC2CC2)[C@@H]1O)Nc1ccccc1 | -9.212%
C[C@@H](NC(=O)c1ccc(Cl)cc1)c1onc(-c2cccnc2)c1C(=O)O.Cl | -10.74%
Cc1ccc(C(CNCc2ccc(C#N)cc2)N2CCOCC2)s1 (centres undefined) | 1.867%
CCOC(=O)CNC(=O)C1CN(C(=O)c2cnccn2)C1 | 12.27%
O=C1CNc2ncnc(Nc3cnn(Cc4ccccc4F)c3)c2N1 | 112.6%
CCc1nnc(C(C)N2CCN(CCC(=O)NC3CC3)CC2)o1 (centres undefined) | 108.9%
O=C(C1CC1)N1CCC(c2nc(-c3ccccc3)n[nH]2)CC1 | -8.829%
Cc1nnc2n1CCN(Cc1csc(-c3ncccn3)n1)C2 | 110.5%
CC1CN(C(=O)C2(c3cccc(F)c3)CCOCC2)CCO1 (centres undefined) | -11.59%
CCc1nnc2n1CCN(Cc1ccc(C(=O)N3CCCC3)cc1)C2 | 0.2623%
Cc1ccc(-c2nc(C(=O)N3CCCCC3CNS(C)(=O)=O)cs2)cc1 (centres undefined) | 5.411%
COc1c(F)cc(NC(=O)NCc2nncn2C2CC2)cc1F | -0.8393%
COC(=O)CCN(C)C(=O)c1csc(Cc2ccccc2F)n1 | 117.5%
CCc1nc(CCNc2ncccn2)sc1C | -26.63%

SMILES | Percent Effect
CC(C)c1nccn1C1CCCN(C(=O)c2ccc3c(c2)COC3)C1 (centres undefined) | -6.912%
Cc1noc([C@]23COC[C@H]2CN(C(=O)N2CCCC2)C3)n1 | 106.7%
CO[C@H]1CCN(S(=O)(=O)c2cccs2)[C@H]1Cc1ccncc1 | -16.22%
Cl.c1nc(N2CCOCC2)ncc1-c1cncn1CCCN1CCCCC1 | 140.4%
CC(C)C(C)(O)CNC(=O)Nc1ccccn1 (centres undefined) | -16.52%
C=C(C)CN1CCOC(Cn2cncn2)C1 (centres undefined) | -5.235%
CC(C)Nc1nc2c(s1)C(=O)CN(C(=O)NCCc1ccccc1)C2 | 113.9%
CNC(=O)[C@@H]1CN(C(=O)C2CCC2)C[C@H]1c1ccnc(N2CCCC2)n1.Cl | 84.63%
CN(Cc1cc(C[C@@H]2C[C@H](N)C2(C)C)no1)c1ccccc1 | 4.71%
CC(C)c1noc(CCC(=O)NCC2CCS(=O)(=O)C2)n1 (centres undefined) | 6.847%
CN(C)c1ccc(CC2CCN(c3cnccn3)CC2)nn1 | 90.64%
O=C(Nc1nncs1)c1ccc(O)nc1 | -7.078%
Cc1ccc(C(=O)N2C[C@@H](OCC3CCOCC3)[C@H]3OCCC[C@H]32)o1 | -9.797%
CC(C)Sc1ccc(C(C)Nc2nc3c(cnn3C)c(=O)[nH]2)cc1 (centres undefined) | -4.166%
Cn1ccc2c(-c3cc(N4CCCCC4)ncn3)ccnc21 | 102.2%
CSCCC(O)C(=O)N1CCCN(Cc2ccc(F)cc2)CC1 (centres undefined) | 20.52%
NC(=O)CN1CCC(C(=O)NCCn2cc(Cl)cn2)CC1 | 2.042%
O=C(O)C(F)(F)F.O=C([C@H]1CN(Cc2ccc(F)cc2)C[C@H]2OCC[C@@H]12)N1CCCO1 | 1.984%
COCc1ccccc1CNC(=O)CN1CCC2(CCOC2)C1 (centres undefined) | -0.6554%
c1ccc2c3c([nH]c2c1)C(c1nn[nH]n1)CCC3 (centres undefined) | 118.9%
Cc1noc(C)c1CN1CC2(CCN(C(=O)c3cc[nH]n3)C2)CC1=O (centres undefined) | -2.196%
CN(Cc1cccc2ncccc12)C(=O)CCC(F)(F)F | -3.963%

SMILES | Percent Effect
CN(C)CCN1CCCC12CCCN(Cc1ccoc1)C2.O=C(O)C(F)(F)F.O=C(O)C(F)(F)F.O=C(O)C(F)(F)F (centres undefined) | 19.5%
CN1CCN(Cc2noc(CCc3nc(-c4ccccc4)no3)n2)CC1 | 3.84%
CN1CSC[C@H]1C(=O)N1CCN(Cc2cccc(Cl)c2)CC1 | -11.1%
O=C(CN1CCC(N2CCNC2=O)CC1)NCC(F)(F)F | -6.225%
CCc1[nH]ncc1C(=O)N1CCN(c2nc(C)cc(OC)n2)CC1 | -4.996%
CN(Cc1nccs1)c1nccc(N2CCN[C@H]3CS(=O)(=O)C[C@H]32)n1 | -5.478%
COCCSc1ccc(-n2ccnc2)nn1 | 19.88%
Cc1nc(C)c(C(=O)N2CCCC2(C)C(=O)NC2CCCC2)o1 (centres undefined) | 148.2%
CC(=O)c1c(F)cccc1N1CCC(NS(=O)(=O)c2ccccc2)CC1 | -17.75%
O=C(C(O)c1ccccc1Cl)N1CCCN(Cc2cccnc2)CC1 (centres undefined) | -0.1768%
COCc1nc(CNC2CCCc3c2cnn3C(C)(C)C)cs1 (centres undefined) | -7.69%
COc1ccccc1Oc1ncccc1CNC(=O)CN1CCCC1=O | -22.72%
Cc1n[nH]c(C)c1NC(=O)CN1CCN(c2nccs2)C(C)C1 (centres undefined) | 95.63%
CN1CC[C@H](N(Cc2ccccc2)C2COC2)C[C@H](O)C1 | 101.7%
O=C(CN1CCOC(Cn2cccn2)C1)NC(C1CC1)C1CC1 (centres undefined) | -1.772%
CC(=O)NCC1CCN(C(=O)NCCc2ccc3c(c2)OCO3)CC1 | -2.588%
COc1cc(N2CCN(Cc3ccsc3)C(CCO)C2)nc(N)n1 (centres undefined) | 10.71%
O=C(CNC1CCc2ncnn2C1)NCCc1cccs1 (centres undefined) | 2.681%
CC(=O)N1CCC(c2cc(C(F)(F)F)nc3nccn23)CC1 | 113.6%
COc1ccccc1CN(Cc1cccnc1)Cc1nccs1 | -55.96%
O=C(C1CCOC1)N1CC2(CCN(c3ccccc3)C2)C1 (centres undefined) | 126.5%
CC(C)OCCN1CCN(C(=O)c2cccc(CC#N)c2)CC1 | 4.967%

SMILES | Percent Effect
Cc1ccc(C(=O)N2CCN(c3ncnc4nc(N)ccc34)CC2)o1 | -4.077%
Cc1ccc(C(=O)NCc2ccnc(N3CCN(C)CC3)c2)cn1 | -19.75%
O=C(c1cc[nH]n1)N(Cc1ccccc1)CC1CCC1 | -1.584%
CCOCCNC(=O)Nc1cccc(-c2nccn2C)c1 | -19.42%
Cc1ccc(C2(O)CCN(C(=O)Cn3cc(C)c(=O)[nH]c3=O)CC2)nc1 | 116.3%
Cc1ccc(S(=O)(=O)NCCCN2CCC(O)CC2)c(F)c1 | 10.81%
O=C(c1ncccc1O)N1CCc2c(nc(-c3ccncc3)[nH]c2=O)C1 | -0.3257%
CC(=O)NCCc1cc(N2CCN(C(C)=O)CC2)nc(C2CC2)n1 | -7.517%
CC(C)COC1CCN(C(=O)c2ccc(C(F)(F)F)[nH]c2=O)CC1 | 17.18%
CC(C)c1nc(CN2CCC(CO)CC2)cs1 | -12.85%
O=C1CCCN1CCN1CCCC(c2ccn[nH]2)C1 (centres undefined) | 1.781%
Cc1nnc2ccc(N3CCN(CCc4ccccn4)CC3)nn12 | 75.62%
Cc1cccc(N2CCCC3(C2)CN(S(=O)(=O)C2CC2)CCO3)c1.O=C(O)C(F)(F)F (centres undefined) | -4.65%
COc1cccc2c(=O)n(Cc3cc(C4CC4)[nH]n3)cnc12 | 104.8%
CC(=O)c1cccc(OC(C)C(=O)Nc2cnn(CCN(C)C)c2)c1 (centres undefined) | -1.957%
CCc1oc(C(=O)NC(C)c2ncn[nH]2)cc1CN1CCCC1 (centres undefined) | 82.75%
CCOc1ccccc1C(CC(=O)N(C)c1ccccc1)NC(C)=O (centres undefined) | 3.437%
CN1CC2(CCN(C(=O)c3ccc4nccnc4c3)CC2)CC1=O | -6.042%
Cc1ccc(-c2nc(CN3CCOCS3(=O)=O)c(C)o2)cc1 | -5.038%
O=C(O)C(F)(F)F.O=C(c1ccc[nH]1)N1CCCn2c(CNC3CCC3)nnc2C1 | 88.36%
O=C(NCCNc1ccc(C(F)(F)F)cn1)c1ccc(F)cc1Cl | 145.5%
COc1ccc(CN2CCC3(CC2)C(C(=O)O)CC(=O)N3C)cc1Cl (centres undefined) | 2.306%

SMILES | Percent Effect
Cc1ccc(CN2C[C@H]3CN(CC4CCN(C)CC4)C(=O)[C@H]3C2)s1 | -10.19%
CCn1cnnc1CCNC(=O)C(C)(C)c1cccc(Cl)c1 | -6.534%
Cc1nnc(N2CCO[C@H]3[C@@H](OCc4ccccn4)CC[C@@H]32)s1.O=C(O)C(F)(F)F.O=C(O)C(F)(F)F | 0.4576%
COCC1CN(Cc2ccc3c(c2)OCO3)Cc2ncn(C)c21.O=C(O)C(F)(F)F.O=C(O)C(F)(F)F (centres undefined) | 103.2%
O=C(CS(=O)(=O)Cc1cc(Cl)c2c(c1)OCO2)N1CCCCCC1 | 135.5%
CN(C)C(=O)CO[C@H]1CO[C@@]2(CCN(Cc3ccoc3)C2)C1 | -7.87%
Cn1cnnc1C1CCCN(C(=O)Cc2ccc3c(c2)OCCO3)C1 (centres undefined) | 17.9%
COc1ccc(C[C@@H]2CC[C@H](CN(C)C3CCN(C)CC3)O2)cc1 | 15.35%
COc1cccc(CN2CCCC3(CCN(C(CO)CO)C3)C2)c1 (centres undefined) | -0.6359%
CCCN(C(=O)c1ocnc1C)C1CCCN(Cc2ccccc2)C1 (centres undefined) | -1.253%
CC(=O)Nc1ccc(C(=O)N2CCOc3nc(C)ccc32)cc1 | -10.66%
C[C@@H]1CN(Cc2nnc(-c3cccnc3)o2)CC[C@]1(C)O | -2.885%
O=C(CCc1ccsc1)N1CCC(Nc2cccnn2)CC1 | 87.13%
CCNc1ncc(C(=O)NCc2csc(C)n2)cn1 | -20.21%
CNCCN1C(=O)CC[C@H]2CN(c3cnc4ccccc4n3)CC[C@H]21 | -7.782%
CCCc1cc(=O)[nH]c2nnc(SCC(=O)NCCc3ccccc3)n12 | 12.93%
O=C(CO)N1CCC(F)(F)C2(CCN(c3ccccc3)C2)C1.O=C(O)C(F)(F)F (centres undefined) | 5.936%
CCc1noc(CN(C)C(=O)c2ccccc2-c2ncn[nH]2)n1 | -19%
COc1cc(C(=O)N2CCC(O)(CN3CCOCC3)C(C)(C)C2)ccn1 (centres undefined) | 1.548%
Cc1ccc(NC2CCN(C(=O)c3cnn(C(C)(C)C)c3)CC2)nn1 | 89.59%
CN1C(=O)CC2(CCN(S(=O)(=O)c3cccs3)CC2)c2ccccc21 | 10.11%
